TRHR enhancer-1: TRH receptor (human) allosteric enhancement; P34981; TRHR cells, fluo-8 calcium fluorescence, EC20 TRH enhancement; enhancement, % at 2 µM; 360,000 compounds, 0.66% hits; AID 493056; in the data active = enhancement above about 30%
Target sequence (P34981 whole entry, looked up): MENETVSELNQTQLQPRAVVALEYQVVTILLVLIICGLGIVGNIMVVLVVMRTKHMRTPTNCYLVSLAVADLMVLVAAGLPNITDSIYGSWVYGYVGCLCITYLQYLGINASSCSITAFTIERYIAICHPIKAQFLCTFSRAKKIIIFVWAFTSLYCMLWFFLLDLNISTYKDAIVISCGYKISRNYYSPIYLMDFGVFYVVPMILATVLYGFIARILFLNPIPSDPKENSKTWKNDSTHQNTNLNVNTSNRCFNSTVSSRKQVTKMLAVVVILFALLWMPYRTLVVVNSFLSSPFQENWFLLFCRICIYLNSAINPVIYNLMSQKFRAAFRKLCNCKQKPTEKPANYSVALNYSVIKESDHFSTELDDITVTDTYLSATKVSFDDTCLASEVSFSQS
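TRHR-expressing cells loaded with fluo-8 calcium dye were read kinetically (ex 480/em 530) during compound addition, then stimulated with an EC20 of TRH (10 nM final). Enhancement of the Gq-mediated intracellular calcium response was scored.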
D1 antag: antagonists of human D1 dopamine receptor | P21728 | AID 504652 | HEK293 TREx D1 cells, calcium flux, dopamine EC80; hits give low values | 360,000 compounds, 3.2% hits | activity change, negative = inhibition, % at 10 µM; in the data active = activity change below about -30%
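Compound effects on dopamine-evoked calcium signalling were measured in tetracycline-induced HEK293 Trex D1 cells. Dopamine at EC80 followed a 180 s compound pre-read, and fluorescence was tracked kinetically for 180 s more.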
TRHR agonist-1: activates the human TRH receptor | P34981 | 360,000 compounds, 0.18% hits | TRHR cells, calcium flux fluo-8, FDSS agonist mode | activation, % at 2 µM; in the data active = activation above about 30%
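TRHR-expressing cells loaded with fluo-8 calcium dye; 23 nL library compound pin-transferred, kinetic FDSS fluorescence (Ex 480/Em 530) recorded about 180 s for agonist-induced calcium release, before a 10 nM TRH EC20 addition for potentiator mode.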
D1 agonist: agonists of human D1 dopamine receptor. P21728. HEK293 T-REx D1 cells, calcium flux, agonist mode. activation, % at 2 µM. 360,000 compounds, 1% hits; in the data active = activation above about 30%
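Agonism was scored from calcium flux recorded over 180 s (1 read/s) after pintool compound addition, following a 10-cycle baseline. Cells were inducible force-coupled HEK293 TREx D1, plated overnight at 30 C and loaded with no-wash calcium dye.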
D1 PAM: enhances dopamine response at the human D1 receptor; 360,000 compounds, 0.036% hits; potentiation, % at 10 µM; P21728; HEK293 TREx D1 cells, calcium flux, dopamine EC20 potentiation; in the data active = potentiation above about 30%
TRHR enhancer-2: human TRH receptor allosteric enhancement confirmation. shares compounds with TRHR enhancer-1. TRH receptor cell assay, enhancer confirmation qHTS. activity change, negative = inhibition, % at 46.1 µM. 970 tested, under 10 active;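 note: compound effect scored on response to added TRH at EC20 of 10 nM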
TRHR agonist-2: confirmation of human TRH receptor agonists; shares compounds with TRHR enhancer-1; 970 compounds, 8% hits; TRHR-expressing cells, agonist activation read-out; AID 493078; Potency, µM (titrated, usually from 46.1 µM), actives largely listed as activators; note: nearly all actives have a fitted effect of over 75% in size
Each line names hits and unclear results; the compound was inactive in the other large screens (follow-up assays come after a bar, where shown). A selection: hits, their analogues and other compounds. The true share with any hit is near 4.7%. Unless noted, calls come from the whole dose curve; as a rule, active = well fitted curve in the direction sought with a large enough effect; inconclusive = small, poorly fitted or top-dose-only effect, or another doubt; inactive = no such curve, though single readings can be large; an effect the other way counts as inactive or inconclusive.

O=C(CSc1ncc2c(n1)-c1cc(Cl)ccc1N(Cc1ccccc1)S2(=O)=O)Nc1ccc(F)cc1F	none
Cc1ccc(NC(=O)c2c(Nc3ccccc3C)sc(C(=O)c3ccccc3)c2N)cc1	none
CN(C(=O)c1cccc(NC(=O)c2ccco2)c1)c1ccccc1	TRHR agonist-1 34 | TRHR enhancer-2 inactive | TRHR agonist-2 inactive
CCN(CC)C(=O)Cn1c(=O)nc(-c2ccccc2F)c2cc(Cl)ccc21	none
Cc1ccc(NC(=O)C(=O)NCC(c2ccc3c(c2)OCO3)N2CCN(c3ccccc3)CC2)cc1 (stereo not drawn)	none
Cc1csc2nc(-c3ccc(NS(=O)(=O)c4cc(F)ccc4F)cc3)cn12	none
CCC(=O)Nc1cccc(NC(=S)NC(=O)c2ccc(C)cc2)c1	none
CC(NS(C)(=O)=O)C(c1cccs1)N1CCN(c2ccccc2)CC1 (stereo not drawn)	TRHR enhancer-1 59.5 | TRHR enhancer-2 inactive | TRHR agonist-2 inactive
COc1c(C)cc(C(=O)C2CCCN(C(=O)CCc3scnc3C)C2)cc1C (stereo not drawn)	TRHR enhancer-1 52.7 | TRHR enhancer-2 inactive | TRHR agonist-2 inactive
COc1cc(O)c(C(CC(=O)N2CCCC2)c2cc(OC)c(OC)c(OC)c2)c(OC)c1 (stereo not drawn)	TRHR enhancer-1 49 | TRHR enhancer-2 inactive | TRHR agonist-2 inactive
CCC1S/C(=N/N=C/c2ccco2)N(Cc2ccc(F)cc2)C1=O (stereo not drawn)	none
COc1cc(NC(=O)[C@@H](NC(=O)N2CCn3c2nc2ccccc23)C(C)C)cc(OC)c1	TRHR enhancer-1 43.2 | TRHR enhancer-2 inactive | TRHR agonist-2 inactive
CC(=O)N1CCCc2ccc(NS(=O)(=O)c3ccc(C)cc3)cc21	none
CN(CCc1cnn(C)c1)C(=O)C1CCC(=O)N(CC2CCCCC2)C1 (stereo not drawn)	TRHR enhancer-1 66 | TRHR enhancer-2 inactive | TRHR agonist-2 inactive
COc1ccc(Cn2c(O)c(/C=N/NC(=O)c3cccnc3)c3ccccc3c2=O)cc1	TRHR agonist-1 56.8, D1 agonist 89.6 | TRHR enhancer-2 inactive | TRHR agonist-2 20.6µM
CS(=O)(=O)c1ccc2nc(NC(=O)c3ccc(=O)[nH]c3)sc2c1	none
c1ccc(-c2cn3nc(-c4ccccc4)c(-c4ccccc4)nc3n2)cc1	TRHR agonist-1 50, D1 agonist 73 | TRHR enhancer-2 inactive | TRHR agonist-2 21µM
CCN1CCN(C(c2cccc(F)c2)c2c(O)cc(C)n(CCOC)c2=O)CC1 (stereo not drawn)	none
O=C(CSc1nnc(-c2ccc(Cl)cc2)n1-c1ccc(Cl)cc1)N/N=C/c1ccco1	TRHR enhancer-1 48 | TRHR enhancer-2 inactive | TRHR agonist-2 inactive
CC1=NN(c2ccccc2)C(=O)/C1=C/c1cccs1	none | TRHR enhancer-2 inactive | TRHR agonist-2 inactive
COc1cc(OC)cc(C(=O)NCc2cc(C)nc3ccccc23)c1	TRHR agonist-1 33.1 | TRHR enhancer-2 inactive | TRHR agonist-2 inactive
CCC1CCCCN1S(=O)(=O)c1cc2c(cc1C)NC(=O)CO2 (stereo not drawn)	none
O=C(O)c1ccccc1Sc1ncnc2sc3c(c12)CCC3	TRHR enhancer-1 43.3 | TRHR enhancer-2 inactive | TRHR agonist-2 inactive
CC(C)CCNC(=O)NC(=O)CSc1nnc(-c2ccccc2Br)o1	TRHR enhancer-1 42 | TRHR enhancer-2 inactive | TRHR agonist-2 inactive
CCOc1ccccc1NC(=O)Nc1cc2c(cc1N1CCCCC1)n(CC)c(=O)n2CC	none
CCN1CCc2c(sc(NC(=O)c3ccc(S(=O)(=O)N4CCCC4)cc3)c2C(=O)NC)C1	none
CC(=O)Oc1ccc(-c2cccc(C(=O)NCCO)c2)cc1	TRHR enhancer-1 43 | TRHR enhancer-2 inactive | TRHR agonist-2 inactive
Cc1ccc(-c2nc(CS(=O)(=O)CC(=O)NC(C)CCc3ccccc3)c(C)o2)cc1 (stereo not drawn)	none
CCN(CC)c1ccc(/C=C2\CCC(/C=N/NC(=O)c3ccc(=O)n(C)c3)=C2N2CCOCC2)cc1	TRHR agonist-1 36, D1 agonist 74 | TRHR enhancer-2 inactive | TRHR agonist-2 inconclusive
O=C1NC(=O)/C(=C\c2ccc(Oc3cnccn3)cc2)S1	none
CCC1CCCCN1C(=O)Cn1c(=O)n(CCCCCC(=O)NCc2ccccc2Cl)c(=O)c2sccc21 (stereo not drawn)	none
CCCN1CCC(CCOc2ccccc2)(C(=O)OCC)CC1	TRHR enhancer-1 55.7 | TRHR enhancer-2 inactive | TRHR agonist-2 inactive
CCCc1cc(=O)oc2c(C)c(OCC(=O)NCCN3CCOCC3)ccc12	TRHR enhancer-1 54 | TRHR enhancer-2 inactive | TRHR agonist-2 inactive
OCCc1ccc(O)c(-n2nc3ccccc3n2)c1	TRHR enhancer-1 44.1 | TRHR enhancer-2 inactive | TRHR agonist-2 inactive
CCN1CCCC(NC(=O)c2cc([N+](=O)[O-])ccc2OC)C1 (stereo not drawn)	TRHR enhancer-1 42.4 | TRHR enhancer-2 inactive | TRHR agonist-2 inactive
Cc1cc(OCCCCNC(C)C)cc(C(C)C)c1	TRHR enhancer-1 42 | TRHR enhancer-2 inactive | TRHR agonist-2 inactive
CS(=O)(=O)/C=C/c1nc(Nc2cc(F)cc(F)c2)c2ncn(CC(F)F)c2n1	none
Cc1ccc(S(=O)(=O)NCCSc2nnnn2-c2ccccc2)cc1	none
Cc1nc2sc(C(N)=O)c(N)c2c(-c2ccc(Br)cc2)c1C(=O)Nc1ccc(Cl)cc1	none
Cc1cccc(N2C(=O)C(O)=C(C(=O)c3cccs3)C2c2ccc(C(C)C)cc2)n1 (stereo not drawn)	none
O=C(Nc1cccc(Cl)c1N1CCOCC1)c1ccc([N+](=O)[O-])o1	TRHR enhancer-1 48 | TRHR enhancer-2 inactive | TRHR agonist-2 inactive
CCCOc1ccc(-c2nn(-c3ccccc3)cc2C2NC(=O)NC(C)=C2C(=O)OC)cc1C (stereo not drawn)	none
CCc1nn(CC(=O)NCCCc2ccccc2)c(=O)c2cc3c(OC)cccc3n12	none
CN(c1ccc(C(=O)N2CCN(c3ccc(F)cc3)CC2)cc1)S(C)(=O)=O	TRHR enhancer-1 56 | TRHR enhancer-2 inactive | TRHR agonist-2 inactive
COC(=O)c1ccc(NC(=O)CC2C(=O)N(c3ccc(Cl)cc3)C(=O)N2Cc2cccs2)cc1 (stereo not drawn)	none
O=C(C1=NN(c2ccccc2)C2C(=O)N(c3ccccc3)C(=O)C12)c1ccccc1 (stereo not drawn)	D1 antag -31.5, TRHR agonist-1 33.0, D1 agonist 324.3 | TRHR enhancer-2 inconclusive | TRHR agonist-2 18.4µM
COc1ccc(C(=O)Nc2cc(-c3cccc(C)c3)nn2-c2ccccc2)cc1	none
CCN(CC)C(=O)Cn1c(=O)cc(C)c2c(C)nn(-c3ccc(C)cc3)c21	none
Cc1cccc(-n2c(N)cc(=O)nc2SCC(=O)Nc2ccccc2)c1	TRHR enhancer-1 45.2 | TRHR enhancer-2 inactive | TRHR agonist-2 inconclusive
